Experimental findings from PubChem BioAssay AID652054 (National Center for Advancing Translational Sciences (NCATS), 2013) are described below.

The campaign covered roughly 360,000 compounds. About 9,100 (2.5%) were called active. Another 4% or so got no clear call; they are omitted. Cut-off read from the data, not from the text of the source: active = max response below about -50%; inconclusive = no clear call, values can overlap the other calls; inactive = above that. The entries come from a sample that favours actives as a whole.
% is set by controls: 0 for no effect and ±100 for the full control effect.

For this test, the target named is D(3) dopamine receptor (Homo sapiens) (UniProt P35462). Nature of the test: qHTS of D3 Dopamine Receptor Antagonist: qHTS. To be noted: D3R cells, DiscoveRx beta-arrestin luminescence, antagonist mode; hits give low values. The essentials: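 Cells plated overnight at 1500 cells/well, then exposed to library compounds with dopamine controls for 90 minutes at 37 degrees C. DiscoveRx reagent added for 30–60 minutes at room temperature; luminescence read, quantitative HTS format.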
D(3) dopamine receptor (Homo sapiens), sequence (P35462 whole entry, looked up): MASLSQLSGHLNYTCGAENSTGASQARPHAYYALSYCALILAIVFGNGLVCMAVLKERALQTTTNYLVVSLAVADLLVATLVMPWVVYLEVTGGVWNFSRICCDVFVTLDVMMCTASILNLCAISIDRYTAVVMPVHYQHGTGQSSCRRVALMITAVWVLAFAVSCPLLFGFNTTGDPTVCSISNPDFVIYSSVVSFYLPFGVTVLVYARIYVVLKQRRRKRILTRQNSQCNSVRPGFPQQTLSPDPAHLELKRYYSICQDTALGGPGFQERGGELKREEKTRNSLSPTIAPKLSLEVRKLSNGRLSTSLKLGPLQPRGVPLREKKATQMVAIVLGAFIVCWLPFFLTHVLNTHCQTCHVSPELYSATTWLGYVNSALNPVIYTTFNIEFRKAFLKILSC
For `COc1ccc2nc(-c3ccccn3)ccc2c1`, the max response, negative = inhibition is -12.3% (inactive).
In the case of `CCc1nc2c(OCCOc3ccccc3)cccn2c1N(C)C(=O)c1ccc(OC)cc1` it was -76.4% (active); in that of `Cc1cc(Nc2ccc(C)c(C)c2)n2ncnc2n1`, -15.7% (inactive).
With `CCN1CCN(c2nc(Nc3cccc(F)c3)nc(N)c2[N+](=O)[O-])CC1`, the max response, negative = inhibition was -76.5% (active).
For `Cc1ccccc1S(=O)(=O)NC(=O)C1(C)CCN1C(=O)Cc1ccc(Cl)cc1Cl` (stereo not drawn), the max response, negative = inhibition was -7.52% (inactive).
Turning to `O=S1(=O)CC(N2CCC(Cc3ccccc3)CC2)CN1Cc1ccccc1` (stereo not drawn), the max response, negative = inhibition was -2.05% (inactive).
As for `CCOC(=O)C1=CC[C@@H](c2ccncc2)N(S(=O)(=O)c2ccc(C)cc2)C1`, the max response, negative = inhibition was -4.07% (inactive).
Consider `O=S1(=O)CC(N2CCN(CCO)CC2)CN1Cc1cn(Cc2cccc(Cl)c2)nn1` (stereo not drawn), for which the max response, negative = inhibition is -8.85% (inactive).
With `Cn1c(C(=O)N2CCC(C(N)=O)CC2)cc2c(=O)n(C)c3ccccc3c21`, the max response, negative = inhibition was 0% (inactive).
In the case of `Cc1cccc(C)c1NC(=O)N1CC=C(n2c(=O)[nH]c3ccccc32)CC1` it was 0% (inactive); in that of `COC(=O)c1sc(NC(=S)NC(=O)c2ccc(C)cc2)nc1C`, 2.14% (inactive); in that of `Cc1cc(OCCCN2CCN(Cc3ccccc3)CC2)ccc1[N+](=O)[O-]`, -14.9% (inactive).
Turning to `CCc1nc2ccc(C(=O)NC3CCN(Cc4ccccc4)CC3)cn2c1N(C)CCN1CCOCC1`, the max response, negative = inhibition was 14% (inactive).
Consider `Cc1ccc2c(c1)C1CN(C)CCC1N2C(=O)c1ccccc1NS(=O)(=O)c1ccc(F)cc1C` (stereo not drawn), for which the max response, negative = inhibition is -23.3% (inactive).
On to `CCOC(=O)[C@]12CCCC=C1N(CCC1=CCCCC1)C(=O)[C@H](CC(=O)N1CCOCC1)C2`, for which the max response, negative = inhibition was -20.5% (inactive).
Take `CC1CCCC(C)N1C(=O)COC(=O)c1ccccc1C(=O)c1ccccc1` (stereo not drawn): the max response, negative = inhibition is -17.2% (inactive).
On to `Cc1cc(C)n(-c2ccc3nncn3n2)n1`, for which the max response, negative = inhibition is 1.57% (inactive).
The value for `Fc1ccccc1CCNc1nnnn1-c1ccccc1` was -77.8% (active); that for `CCc1nc2c(OCc3ccc(C(=O)OC)cc3)cccn2c1N(C)C(=O)C(C)C` was -12.4% (inactive).
In the case of `CC1CN(CCCOc2ccccc2-c2ccccc2)CC(C)O1` (stereo not drawn) it was -29.6% (inactive).
Turning to `CC1(C)OC(=O)C2=C(CC(c3ccccc3)OC2CCc2ccccc2)O1` (stereo not drawn), the max response, negative = inhibition was -29.7% (inactive).
As for `O=C(Nc1cccc2cccnc12)c1ccc2sc([C@H]3C[C@H](O)[C@@H](CO)O3)nc2c1`, the max response, negative = inhibition is 119% (inactive).
On to `Cn1c(CCCOc2ccc(Cl)cc2Cl)n[nH]c1=S`, for which the max response, negative = inhibition is 10.4% (inactive).
As to `COc1ccc(S(=O)(=O)N2CCCCC2)cc1C(=O)NC1CCS(=O)(=O)C1` (stereo not drawn), the max response, negative = inhibition was 22% (inactive).
Turning to `COCOCCn1cc(CN2CCS(=O)(=O)N(Cc3ccc(-c4ccccc4)cc3)C(CC(C)C)C2=O)nn1` (stereo not drawn), the max response, negative = inhibition was 13% (inactive).
In the case of `C[C@H](NC(=O)CC[C@H]1O[C@@H](n2ccc(=O)[nH]c2=O)[C@H](O)[C@@H]1O)c1cccc2ccccc12` it was -12.4% (inactive).
For the compound `CC1CC2=C(CC1/C=N/NC(N)=S)C(C)(C)CCC2` (stereo not drawn), the max response, negative = inhibition was -76.3% (active).
For `CCC(=O)c1ccc(OCC(O)CN2CC(C)OC(C)C2)cc1` (stereo not drawn), the max response, negative = inhibition is -54.2% (active).
As for `COc1ccc(CN2C(=O)C(CC(=O)NCCN3CCOCC3)CC(C(=O)N(C(C)C)C(C)C)=C2C)cc1` (stereo not drawn), the max response, negative = inhibition is 10.3% (inactive).
As for `CN(c1ccc(C(=O)N2CCc3ccccc3C2)cc1)S(C)(=O)=O`, the max response, negative = inhibition is 30.4% (inactive).
As to `Cc1ccccc1NC(=O)Cc1nc(COC(=O)C(C)(C)Oc2ccc(Cl)cc2)cs1`, the max response, negative = inhibition was 24.6% (inactive).
Take `CC(C)C(c1nnnn1Cc1ccccc1)N1CCC(C(N)=O)CC1` (stereo not drawn): the max response, negative = inhibition was 14.4% (inactive).
On to `COC(=O)C[C@H]1C[C@@H]2c3cc(N(C)C)ccc3O[C@@H]2[C@H](CO)O1`, for which the max response, negative = inhibition was 17% (inactive).
The value for `CNC(=O)C(NC(=O)c1ccccc1)=C(C)C` was 0.178% (inactive); that for `NC(=NC(=O)c1ccccc1)N1CCOCC1` was -52.7% (active).
In the case of `CCOC(=O)C1CCN(C(=O)Nc2ccc(Cl)cc2)CC1` it was 0% (inactive); in that of `Cc1ccccc1-c1ccc2c(c1)O[C@@H](CN(C)Cc1ccc(C(=O)O)cc1)[C@@H](C)CN([C@H](C)CO)S2(=O)=O`, 17.1% (inactive).
With `Cc1ccc(S(=O)(=O)N2CCCCC2)cc1NC(=O)CCNC(=O)c1ccccc1Cl`, the max response, negative = inhibition was 25.5% (inactive).
As for `COc1ccc(C(C)(O)c2nc(-c3cc(F)cc(F)c3)cs2)cc1` (stereo not drawn), the max response, negative = inhibition is 2.54% (inactive).
Consider `N#Cc1c(-c2cccs2)nc(SCC(=O)c2ccc(Br)cc2)[nH]c1=O`, for which the max response, negative = inhibition was 4.64% (inactive).
Consider `O=C(CCN1CCc2ccccc2C(O)(c2ccccc2)C1)c1ccc2c(c1)OCCO2` (stereo not drawn), for which the max response, negative = inhibition is -73.7% (active).
With `CC(NS(=O)(=O)c1ccc(Cl)cc1)C(=O)Nc1ccc2c(c1)OCCO2` (stereo not drawn), the max response, negative = inhibition was -3.02% (inactive).
Turning to `COc1ccc(S(=O)(=O)N2CCCC2)c(C)c1C`, the max response, negative = inhibition is -3.98% (inactive).
With `COCc1cc(C)nc2sc(C(=O)NC3CCCCC3)c(N)c12`, the max response, negative = inhibition was -50.5% (active).
On to `C[C@@H]1CN([C@@H](C)CO)C(=O)CCCn2nncc2CO[C@H]1CN(C)Cc1ccc(C(F)(F)F)cc1`, for which the max response, negative = inhibition was 20.1% (inactive).
In the case of `COc1ccc2cc(C3=CC(=O)C[C@H](c4ccc5c(c4)OCO5)C3)ccc2c1` it was 6.05% (inactive); in that of `Cc1cc(C)n(-c2c(F)c(F)c(COC(=O)c3ccccc3)c(F)c2F)n1`, -2% (inactive).
`Cc1ccc(-c2c[n+](CC(=O)Nc3ccccc3)c3n2CCC3)cc1`: the max response, negative = inhibition is -65.6% (active).
For `CN(C)CCN1CCN(c2cc(-c3cccc(Cl)c3)nc3ccnn23)CC1`, the max response, negative = inhibition was -22% (inactive).
On to `Cc1ccc(-c2nnc(CN3CCN(C)CC3)o2)cc1`, for which the max response, negative = inhibition is 0% (inactive).
Consider `Cc1ccc(C(NC(=O)C2CCN(CCOc3ccc(Cl)cc3Cl)CC2)c2ccccn2)cc1` (stereo not drawn), for which the max response, negative = inhibition is -3.28% (inactive).
For the compound `c1ccc2cc3[nH]c(CN4CCCCC4)nc3cc2c1`, the max response, negative = inhibition was -50.3% (active).
Regarding `Cc1cc(C)c2c(=O)[nH]c(SCC(=O)Nc3ccc(Br)cc3)nc2n1`, the max response, negative = inhibition was -52.3% (active).
Consider `CCCCCCN1CCN(C2CN(Cc3cn(Cc4ccc(F)cc4)nn3)S(=O)(=O)C2)CC1` (stereo not drawn), for which the max response, negative = inhibition is 3.43% (inactive).
The value for `COc1ccc(/C(C)=N\NC(=O)c2ccc(-c3ccccc3)cc2)c(F)c1` was -25.6% (inactive); that for `OC(COc1ccc(F)cc1Cl)CN1CCc2ccccc2C1` (stereo not drawn) was -83.8% (active).
The value for `COC(=O)CCCCC1=CCC2C(=O)C=C(O)C2C1` (stereo not drawn) was 0% (inactive).
As for `CCc1ccc(NC(=O)N2CCc3ccccc3C2)cc1`, the max response, negative = inhibition was -11% (inactive).
Turning to `COc1ccc(NC(=O)CCn2ccnc2)c(OC)c1`, the max response, negative = inhibition is -22.6% (inactive).
As for `CCN(CC)S(=O)(=O)c1cc([N+](=O)[O-])ccc1NNC(=O)Nc1ccccc1`, the max response, negative = inhibition is -56.2% (active).
Turning to `Cc1ccc2nc(-c3ccccc3)c(CC3CCCCC3)n2c1`, the max response, negative = inhibition was -9.93% (inactive).
In the case of `CCCCCCCCN1C(=O)[C@H](CC(=O)NCC23CC4CC(CC(C4)C2)C3)C[C@@]2(C(=O)OC)CCCCC=C12`, the max response, negative = inhibition is 9.16% (inactive).
Regarding `CC(=O)c1ccc(OCC(=O)N(C)C2CCS(=O)(=O)C2)cc1` (stereo not drawn), the max response, negative = inhibition was -0.617% (inactive).
In the case of `O=c1[nH]c(CSc2ncc(-c3ccc(F)cc3)n2Cc2ccco2)nc2ccccc12`, the max response, negative = inhibition was 11.8% (inactive).
In the case of `Cc1ccc(C(=O)NC2CCN(C(=O)N3CCOCC3)CC2)cc1`, the max response, negative = inhibition was 11.7% (inactive).
For `CCCCc1nc2ccc(F)cc2cc1C`, the max response, negative = inhibition is 20.6% (inactive).
`O=C(COc1ccc(Cl)cc1[N+](=O)[O-])N1CCCCC1`: the max response, negative = inhibition was -5.15% (inactive).
For `Cc1ccc(-c2ccc(CN3C(C(C)C)C(=O)N(Cc4cn(CCC5OCCO5)nn4)CCS3(=O)=O)cc2)cc1` (stereo not drawn), the max response, negative = inhibition is 5.58% (inactive).
Regarding `COc1ccc(N2CCN(C(=O)CNC(=O)c3ccc(Br)o3)CC2)cc1`, the max response, negative = inhibition is 4.35% (inactive).
As for `CC1(C(=O)Nc2ccc3c(c2)OCCO3)CN(S(C)(=O)=O)CC(=O)N1Cc1cccc(F)c1` (stereo not drawn), the max response, negative = inhibition is 3.16% (inactive).
For the compound `COC(=O)c1ccc2nc(C3CCCCC3)c(Cc3cccc(F)c3)n2c1`, the max response, negative = inhibition was 10.5% (inactive).
The value for `Cc1cc(-c2n[nH]c(=S)n2/N=C/C(Br)=C/c2ccccc2)n[nH]1` was -70.4% (active); that for `COc1cccc(CC2(CO)CCCN(CC3=Cc4cc(OC)ccc4OC3)C2)c1` (stereo not drawn) was -6.63% (inactive).
With `O=C(C1CC(=O)N(C2CCCC2)C1)N1CCN(c2cccc(C(F)(F)F)c2)CC1` (stereo not drawn), the max response, negative = inhibition was -17.8% (inactive).
Consider `CNc1cnc(-c2cc(OC)c(OC)c(OC)c2)cn1`, for which the max response, negative = inhibition was 1.16% (inactive).
Take `Cc1cccc(C(=O)OCC(=O)Nc2sccc2C(N)=O)c1C`: the max response, negative = inhibition was 12.4% (inactive).
The value for `Nc1ncnc2c1ncn2[C@@H]1O[C@H](C(=O)N2CCSC2)[C@@H](O)[C@H]1O` was -26.3% (inactive).
Take `COc1ccccc1C1=CC(=O)C[C@H](c2ccc(F)cc2)C1`: the max response, negative = inhibition was -18.2% (inactive).
As for `Cc1ccc(OCC(O)CN2CCN(CC(O)COc3ccc(C)cc3Cl)CC2)c(Cl)c1` (stereo not drawn), the max response, negative = inhibition is -59.6% (active).
As for `COc1ccccc1N1CCN(Cc2cc(OC)c3c(c2)OCO3)CC1`, the max response, negative = inhibition is -91.2% (active).
With `COC(=O)c1ccc2nc(-c3ccccc3)c(Cc3ccc(OC)cc3C)n2c1`, the max response, negative = inhibition is -9.42% (inactive).
The value for `O=C(/C(=C/c1cccc(Cl)c1)c1nc2ccccc2[nH]1)c1ccccc1` was -87.4% (active).
In the case of `CCCCc1c(-c2ccc(Cl)cc2)ncn1CCc1ccccc1OC`, the max response, negative = inhibition was 71.4% (inactive).
On to `CCOC(=O)C(C)n1cnc2c(nnn2-c2ccc(F)cc2)c1=O` (stereo not drawn), for which the max response, negative = inhibition was -1.26% (inactive).
Consider `COc1ccc([C@H]2CC(=O)C=C(c3ccc(C)cc3)C2)cc1`, for which the max response, negative = inhibition was -60.5% (active).
Turning to `Cc1cccc(-n2c(O)c(C=Nc3ccccc3N)c(=O)[nH]c2=O)c1`, the max response, negative = inhibition was -114% (active).
The value for `COc1cccc(CN2CCC(C(=O)NC(c3ccc4c(c3)OCO4)c3ccccn3)CC2)c1` (stereo not drawn) was -21.6% (inactive); that for `CCOC(=O)C1(C)CCCN(C(=O)c2ccc(F)c(Cl)c2)C1` (stereo not drawn) was 104% (inactive).
